Laboratory results reported in PubChem BioAssay (NCI).
Compounds without any hit were thinned out: in the full panel of roughly 83,000, 20% have a hit.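 How to read the values: 0–100, growth inhibition (40 = 60% inhibited); 0, no net growth; -100 to 0, cell death (-40 = 40% of starting cells died; -100 = all dead).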 Calls of active or inactive are those of the source. Rule for the calls: active = growth percent below 10; inactive = the rest.

Tested on: SF-295 CNS
Experiment: NCI-60 one-dose screen, 48 h (100 = growth as untreated, 0 = no growth, -100 = all killed)
Conditions: 10 µM unless noted

| SMILES | growth |
| --- | --- |
| N#CC1=C2NCCCNc3oc(nc3C#N)Cc3ccccc3CC(=N1)O2 | 108% (inactive) |
| COc1ccccc1/C=C1\Oc2ccc(O)c(O)c2C1=O | 112% (inactive) |
| COc1ccc(NC2=C(Br)C(=O)C(C)=C(C)C2=O)cc1OC | 94.4% (inactive) |
| O=C(Nc1ccc(N=Cc2c(O)[nH]c3ccccc23)cc1)Nc1ccc(S(=O)(=O)Nc2ncccn2)cc1 | 101% (inactive) |
| NC(=O)c1c(NC(=O)c2ccc(C(F)(F)F)cc2)sc2c1CCC(=O)C2 | 4.24% (active) |
| O=C(/C=C/c1cccc(Br)c1)c1cccc(OCCCCOc2cccc(C(=O)/C=C/c3cccc(Br)c3)c2)c1 | 107% (inactive) |
| O=C(CCCCCCNC(=O)c1csc(Br)n1)NO | 52% (inactive) |
| CC1CC(=O)C2=C(C1)Nc1ccc(Br)cc1CC2c1c[nH]c2ccc(Br)cc12 (stereo unspecified) | 4.8% (active) |
| C#CCN(C)CCCOc1ccc(NCc2ccc(C(=O)NO)cc2)cc1Cl | 0.985% (active) |
| CC(=O)Nc1nc(C)c(-c2csc(Nc3ccccc3)n2)s1 | 11.9% (inactive) |
| Cc1csc(/N=C(N)/N=C(\N)c2cccc(C#N)c2)n1 | 51.7% (inactive) |
| Clc1cccc(/C=N/Nc2nc(N/N=C/c3cccc(Cl)c3)nc(N3CCCCC3)n2)c1 | 93% (inactive) |
| O=C1[C@H]2Cc3c([nH]c4ccccc34)[C@H](c3ccc(Br)cc3)N2C(=O)CN1C1CCN(CC2CCCCC2)CC1 | 113% (inactive) |
| Cc1[nH]c(C(=O)Nc2ccc(C(=O)NCC3CCNCC3)cc2OC(C)C)c(Cl)c1Cl | 73.5% (inactive) |
| CCN(CC)S(=O)(=O)c1ccc(-c2nc(C(Cl)Cl)nc3cc(-c4ccc(F)cc4)nn23)cc1 | 32.6% (inactive) |
| C/C(=N/N)c1nnn(-c2ccc(Br)cc2)c1C | 94.2% (inactive) |
| CC1=C(C)C(=O)C(Nc2cccc(C)c2)=C(Br)C1=O | 100% (inactive) |
| Cc1ccc(C(=O)Nc2ccc(CNCCN3CCNCC3)c(C(F)(F)F)c2)cc1C#Cc1cnc2cccnn12 | -37.4% (active) |

Tested on: SF-539 CNS
Experiment: as above
Conditions: 10 µM unless noted

| SMILES | growth |
| --- | --- |
| C#C[C@]1(O)CC[C@H]2[C@@H]3CC=C4c5sc(Nc6cc(C)cc(C)c6)nc5CC[C@]4(C)[C@H]3CC[C@@]21C | -47.7% (active) |
| CCCC[n+]1ccc(SCC(=O)n2ccc3ccccc32)c2ccccc21 | 103% (inactive) |
| CC(C)(C)c1cc(NC(=O)Nc2ccc(-c3cn4c5c(sc4n3)CCc3cn(CCCN4CCCCC4)cc3-5)cc2)no1 | -92.1% (active) |
| CCCCCCNC(=O)Oc1ccc(/C(=C(/C)c2ccc(OC)cc2)c2ccc(OCCN3CCCCCC3)cc2)cc1 | -59% (active) |
| Cn1cc(-c2cc3ncnc(Nc4ccc(CC(=O)Nc5nc(C(C)(C)C)cs5)cc4)c3s2)cn1 | 29.1% (inactive) |
| O=C(CCCCCC/C=C\c1csc(Br)n1)NO | 78.9% (inactive) |
| COc1ccc(C(=O)c2c(N)c(C#N)cn2-c2ccc(Cl)cc2Cl)cc1 | 102% (inactive) |
| Cc1ccc2c(n1)C(=O)C(Cl)=C(Nc1cccc(C(F)(F)F)c1)C2=O | 106% (inactive) |
| O=C1[C@H]2Cc3c([nH]c4ccccc34)[C@H](c3ccc(Cl)cc3)N2C(=O)CN1C1CCN(CC2CCCCC2)CC1 | 66.2% (inactive) |
| COc1ccc(/C=N/NC(=O)c2c(N)nn(C)c2Nc2ccccc2)cc1 | 40.2% (inactive) |
| Fc1ccc2nc(-c3cnn4cccnc34)sc2c1 | 86.7% (inactive) |
| O=C(/C=C/c1cccc(F)c1)c1cccc(OCCCCOc2cccc(C(=O)/C=C/c3cccc(F)c3)c2)c1 | 110% (inactive) |
| O=C(COc1ccc(/C=C2\C(=O)Nc3ccc(Cl)cc32)cc1)Nc1ccc(Cl)cc1 | 75.3% (inactive) |
| O=C(Nc1cccc(Cl)c1)Nc1nc2cc([N+](=O)[O-])ccc2o1 | 59.4% (inactive) |
| COc1ccc(NC(=O)CCCCCCNC(=O)C(O)(O)C(F)(F)F)cc1 | 48.7% (inactive) |
| CC(=O)N(O)CCCCCNC(=O)CCC(=O)N(O)CCCCCNC(=O)CCC(=O)N(O)CCCCCN(CCCCCCCCCC[P+](c1ccccc1)(c1ccccc1)c1ccccc1)CCCCCCCCCC[P+](c1ccccc1)(c1ccccc1)c1ccccc1 | -8.94% (active) |
| Cc1cc(Br)ccc1-n1cc(C#N)c(N)c1C(=O)c1ccc(Br)cc1 | 97.4% (inactive) |
| CN(C)S(=O)(=O)c1ccc(-c2nc(C(Cl)Cl)nc3cc(-c4ccccc4)nn23)cc1 | 77.8% (inactive) |
